These results are taken from PubChem BioAssay (NCI).

Assay [1] is described as follows: NCI Yeast Anticancer Drug Screen. Data for the rad50 strain (AID 155).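 Also: 0% = growth of vehicle-only cultures of the same strain.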 The conditions noted are these: S. cerevisiae rad50 strain growth inhibition; at 50.0 µM; stronger effect = higher value. In short, it runs like this:
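Genetically altered yeast (DNA repair pathway); compound treatment; growth inhibition vs vehicle ctrl.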

A short description of assay [2]: NCI Yeast Anticancer Drug Screen. Data for the mec2-1 strain (AID 157). The following applies: S. cerevisiae mec2-1 strain, at 50.0 µM, stronger effect = higher value. In short, it runs like this: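 Strain: mec2-1 (DNA repair/cell cycle alteration). Compound exposure, then growth measured; inhibition expressed relative to vehicle.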
Assay [3] in a line: NCI Yeast Anticancer Drug Screen. Data for the sgs1 mgt1 strain (AID 161).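 Also: 0% = growth of cultures given vehicle only.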 The conditions noted are these: S. cerevisiae sgs1 mgt1 strain, at 50.0 µM, stronger effect = higher value. In short, it runs like this: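 Read-out: growth inhibition vs vehicle controls. Cells: mutant yeast strain deficient in DNA damage repair.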
Assay [4] is described as follows: NCI Yeast Anticancer Drug Screen. Data for the cln2 rad14 strain (AID 165).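 Also: 0% = growth equal to vehicle treated cultures.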 The following applies: S. cerevisiae cln2 rad14 strain, at 50.0 µM, stronger effect = higher value. In short, it runs like this:
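Compounds are applied to the cln2 rad14 yeast strain, and growth is then compared with that of vehicle-treated cultures to give inhibition.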

Assay [5] can be described thus: NCI Yeast Anticancer Drug Screen. Data for the bub3 strain (AID 167). The following applies: S. cerevisiae bub3 mutant strain, at 50.0 µM, stronger effect = higher value. Put shortly:
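Yeast carrying a defined mutation is treated with each compound, and growth is compared with that of vehicle-exposed cells to give inhibition.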

Assay [6] in a line: NCI Yeast Anticancer Drug Screen. Data for the mlh1 rad18 strain (AID 175). The conditions noted are these: S. cerevisiae mlh1 rad18 strain growth inhibition; at 50.0 µM; stronger effect = higher value. Put shortly:
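Read-out is yeast growth inhibition, calculated against vehicle-only controls. The compound was applied to a strain engineered with DNA damage repair alterations.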

Compounds without any hit were thinned out: in the full panel of roughly 79,000, 15% have a hit. Values without a mark were called inactive. Calls of active or inactive are those of the source. Rule as the data show it: active = growth inhibition above about 70%; inactive = the rest.

As for `Cc1ccc(NC(=O)C2C(=O)N(c3ccc(C)cc3)C(=O)/C2=N\NC(N)=S)cc1` (stereo not drawn), the growth inhibition in assay [1] is -29.7%; in assay [2], -25.1%; in assay [3], -38%; in assay [4], -10.4%; in assay [5] it was -10%; in assay [6], -26.8%.

Take `COC(=O)c1c2c(cc3c1CC1(Cc4ccccc4C1=O)C3)CCC2` (stereo not drawn): the growth inhibition in assay [1] was -23.2%; in assay [2] it was 5.2%; in assay [3], 14.2%; in assay [4] it was -17.1%; in assay [5], 9.4%; in assay [6] it was -39.9%.

On to `COc1ccccc1NC(=O)CC(=O)NN`, for which the growth inhibition is -0.25% in assay [1]; 2.15% in assay [2]; -3.9% in assay [3]; -25.1% in assay [4]; -1.8% in assay [5]; 0.7% in assay [6].

With `O=C(NCCNC(=O)c1cc(Cl)cc(Cl)c1O)c1cc(Cl)cc(Cl)c1O`, the growth inhibition was -1.35% in assay [1]; 11.4% in assay [2]; 9.3% in assay [3]; -18.4% in assay [4]; -4.9% in assay [5]; 21.8% in assay [6].

Regarding `CC1CCC23C1CC(CC(=O)C2(C)O)C3(C)C` (stereo not drawn), the growth inhibition in assay [1] was 4.75%; in assay [2] it was 6%; in assay [3] it was 5.2%; in assay [4] it was -49.4%; in assay [5] it was -21.1%; in assay [6] it was 5.05%.

Turning to `CCN(CC)C(=O)N1C=CC(C)C=C1`, the growth inhibition is -30.4% in assay [1]; -15.1% in assay [2]; -15.4% in assay [3]; -43.1% in assay [4]; 10.9% in assay [5]; 5.5% in assay [6].

For `O=C1CCCC/C(=C/c2ccccc2)N1`, the growth inhibition in assay [1] was 4.45%; in assay [2], -7.2%; in assay [3] it was -6.7%; in assay [4], 12.8%; in assay [5], -21.8%; in assay [6], 7.85%.

Turning to `Nc1ccccc1Sc1ccc(C(=O)O)cc1[N+](=O)[O-]`, the growth inhibition in assay [1] is 19.6%; in assay [2], 20.2%; in assay [3], 7.75%; in assay [4], -3.55%; in assay [5] it was 22.2%; in assay [6] it was -6.5%.

For `C[N+](C)(C)C=Nc1cccc2c1CCCC2`, the growth inhibition in assay [1] is 2.6%; in assay [2], -37.8%; in assay [3] it was -26.4%; in assay [4] it was -7.05%; in assay [5] it was 6.05%; in assay [6], 1.55%.

`O=[N+]([O-])c1ccc2[nH]ncc2c1`: the growth inhibition in assay [1] is 19.2%; in assay [2] it was -8.05%; in assay [3], 0.35%; in assay [4], -3.15%; in assay [5], 8.45%; in assay [6], 13.7%.

As for `O=C1Nc2ccc3c4c(ccc1c24)CC3`, the growth inhibition is 10.3% in assay [1]; -0.8% in assay [2]; -0.3% in assay [3]; -6.1% in assay [4]; 10.7% in assay [5]; 16.8% in assay [6].

Consider `COc1ccccc1Nc1nc2c([nH]1)c(=O)n(C)c(=O)n2C`, for which the growth inhibition in assay [1] was -33.9%; in assay [2], -15.2%; in assay [3], -41.9%; in assay [4], -32.8%; in assay [5], -4%; in assay [6], -5.85%.

Consider `COC(=O)c1cc(-c2ccc(OC)cc2)[nH]c(=O)c1C#N`, for which the growth inhibition in assay [1] was 20.2%; in assay [2], 21.1%; in assay [3], 31.2%; in assay [4], 20.4%; in assay [5] it was 26.1%; in assay [6] it was 27.9%.

On to `CC1CCCN(P(c2ccccc2)N2CCCC(C)C2)C1` (stereo not drawn), for which the growth inhibition was 25% in assay [1]; 4.6% in assay [2]; 16.4% in assay [3]; 15.4% in assay [4]; 26% in assay [5]; 13% in assay [6].

For the compound `COC(=O)c1n[nH]n(Cc2cccs2)c1=O` (tested in a mixture with another compound), the growth inhibition is 14.8% in assay [1]; 13.9% in assay [2]; 16.1% in assay [3]; -0.85% in assay [4]; 10.6% in assay [5]; 26.2% in assay [6].

Consider `Cc1ccc(S(=O)(=O)N2c3ccccc3[C@H]3CCC=C[C@H]32)cc1`, for which the growth inhibition in assay [1] was -13.2%; in assay [2], 17.8%; in assay [3] it was -19.4%; in assay [4], -20.6%; in assay [5] it was 30.6%; in assay [6], -15.4%.

Take `O=S(=O)(/N=C1C=C/C(=N\S(=O)(=O)c2ccccc2)C2C/1C2(c1ccccc1)c1ccccc1)c1ccccc1` (stereo not drawn): the growth inhibition in assay [1] was 39.7%; in assay [2], 17.6%; in assay [3], 29.8%; in assay [4], -30.6%; in assay [5] it was 1.75%; in assay [6], 13.7%.

Regarding `COc1cc(CC2COC(=O)C2Cc2ccc(O)c(OC)c2)ccc1O` (stereo not drawn), the growth inhibition in assay [1] is -4.85%; in assay [2], 12.1%; in assay [3], 0.35%; in assay [4] it was -15.8%; in assay [5] it was 22.4%; in assay [6], 6.4%.

As for `CCOC(=O)c1cnc2c(cnn2C(C)C)c1NN`, the growth inhibition was -15.6% in assay [1]; -9.05% in assay [2]; 48.2% in assay [3]; -23.9% in assay [4]; 53.4% in assay [5]; -15.4% in assay [6].

Regarding `COc1cc(C2CC(C)(N3CCCC3)Oc3cc4c(cc32)OCO4)cc(OC)c1OC` (stereo not drawn), the growth inhibition was 1.2% in assay [1]; -1.6% in assay [2]; 9.5% in assay [3]; -47.4% in assay [4]; -11.8% in assay [5]; 5.95% in assay [6].

Consider `O=C(Nc1ccccc1[N+](=O)[O-])OCCOc1ccccc1`, for which the growth inhibition is 1.65% in assay [1]; 21.2% in assay [2]; 6.8% in assay [3]; -7.2% in assay [4]; 30.8% in assay [5]; -9.85% in assay [6].

On to `CC(=O)n1nc(Cl)c2cccnc2c1=O`, for which the growth inhibition was 11.8% in assay [1]; -1.1% in assay [2]; 4.3% in assay [3]; 1.55% in assay [4]; -0.4% in assay [5]; 8.85% in assay [6].

Consider `O=C(OC1CCCC1OC(=O)c1ccccc1)c1ccccc1` (stereo not drawn), for which the growth inhibition is -11.5% in assay [1]; 9.6% in assay [2]; 1.6% in assay [3]; -5.3% in assay [4]; 12.2% in assay [5]; 22.4% in assay [6].

Regarding `c1ccc(-c2ccc(-c3nnc(-c4ccc(-c5ccccc5)cc4)o3)cc2)cc1`, the growth inhibition in assay [1] is -0.95%; in assay [2], -10.4%; in assay [3], 2.7%; in assay [4], -35.6%; in assay [5], -2.6%; in assay [6], -3.1%.

Consider `O=c1[nH][nH]c(=O)n2c1cc1oc(-c3ccccc3)cc12`, for which the growth inhibition was 0.05% in assay [1]; 2.45% in assay [2]; 17.8% in assay [3]; -16.1% in assay [4]; 23% in assay [5]; 22.7% in assay [6].

Take `O=C(O)CCC(=O)c1ccc(O)cc1`: the growth inhibition in assay [1] was -0.2%; in assay [2], -27%; in assay [3], -7.1%; in assay [4], -14.7%; in assay [5], -14%; in assay [6] it was 13.6%.

As to `Cc1cc(Cc2cc(C)c(O)c(CN(C)C)c2)cc(CN(C)C)c1O`, the growth inhibition in assay [1] was -1.8%; in assay [2], -7.7%; in assay [3], 1.35%; in assay [4], -19.5%; in assay [5], -6.1%; in assay [6], -7.05%.

On to `CCOC(=O)N1CCN(CCO)CC1`, for which the growth inhibition in assay [1] is -19.9%; in assay [2], 2.65%; in assay [3], 2.35%; in assay [4], -34%; in assay [5], 3.05%; in assay [6] it was -8.25%.

Consider `O=C(Nc1cccc(O)c1)Nc1ccc(Cl)cc1[N+](=O)[O-]`, for which the growth inhibition in assay [1] was 98.2% (active); in assay [2], 99.3% (active); in assay [3], 99.2% (active); in assay [4] it was 97.5% (active); in assay [5] it was 83% (active); in assay [6], 97.8% (active).

As to `O=[N+]([O-])c1ccc(N(CCO)CCO)nc1`, the growth inhibition was -15.7% in assay [1]; -76.6% in assay [2]; 5.15% in assay [3]; 19.5% in assay [4]; -19.3% in assay [5]; -17.8% in assay [6].

As for `CCCCCCSc1n[nH]c(=S)s1`, the growth inhibition in assay [1] is -4.25%; in assay [2], 9.55%; in assay [3] it was 18.4%; in assay [4] it was 24.6%; in assay [5], -5.2%; in assay [6] it was 13.4%.

For `O=C1c2ccccc2C(=O)N1CC1(C(=O)O)NCCS1(=O)=O` (stereo not drawn), the growth inhibition in assay [1] was 3.3%; in assay [2], -7.5%; in assay [3] it was -22.3%; in assay [4] it was 26.8%; in assay [5], -48.9%; in assay [6], 10.1%.

Turning to `O=C1NCC(c2ccccc2)(C2CC2)O1` (stereo not drawn), the growth inhibition in assay [1] was 7.85%; in assay [2], 6.65%; in assay [3], -13.3%; in assay [4] it was -44.6%; in assay [5], 5.1%; in assay [6], -27.1%.

For the compound `COc1cc(/C=C(\C#N)C(N)=O)cc(Br)c1O`, the growth inhibition in assay [1] was -13.5%; in assay [2] it was -24%; in assay [3], 15.9%; in assay [4], 8.65%; in assay [5], 7.45%; in assay [6] it was -7.35%.

For `Cc1ccc(S(=O)(=O)NNC(=O)c2cccnc2)cc1`, the growth inhibition in assay [1] is -11.4%; in assay [2], 18.7%; in assay [3], 1.35%; in assay [4], -27.8%; in assay [5], -5.75%; in assay [6], 4.8%.

In the case of `O=C1C(=Cc2cccnc2)C(=O)c2ccccc21`, the growth inhibition in assay [1] is 26%; in assay [2], 15.3%; in assay [3], 42.4%; in assay [4], 18.9%; in assay [5] it was 6.7%; in assay [6], 9%.

`CCOCCCN`: the growth inhibition is 37.5% in assay [1]; 16.7% in assay [2]; 6.85% in assay [3]; 3.4% in assay [4]; 16.9% in assay [5]; 5.25% in assay [6].

Take `O=C1CC[C@@H](C(=O)Nc2cccc3ccccc23)N1`: the growth inhibition in assay [1] was -7.15%; in assay [2], 8.45%; in assay [3] it was 8.5%; in assay [4], -24.4%; in assay [5] it was 10.6%; in assay [6] it was 21.2%.
